TR SRC2 fluor cs – counter-screen for TRb-SRC2 inhibitors: fluorescence interference | TRb/SRC2 Texas Red total fluorescence interference | Potency, µM (series often up to 106 µM), without a hit: top-dose fluorescence change, negative = quenching | hit rate 0.29% among 280,000 | AID 1479; active means well fitted curve in either direction with a large enough effect; inconclusive means small, poorly fitted or top-dose-only effect; further: on the % scale 0 is the no-effect control and ±100 the full control effect
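Human TRb ligand-binding domain at 0.6 uM with 20 nM Texas Red SRC2 peptide in Tris buffer containing 1 uM T3 and 5% DMSO, incubated with compound 5 h at ambient temperature. Total fluorescence (555/632 nm) calculated as parallel + 2 × perpendicular.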
RECQ1 inh – RECQ1 (human) helicase inhibition. hit rate 0.54% among 240,000. P46063. Potency, µM (series often up to 57.3 µM), for the others: top-dose activity, negative = inhibition, hits mostly inhibitors. RECQ1 DNA unwinding, red fluorescence kinetic read. AID 2549;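 further: plate controls were vehicle for no effect and no enzyme for full effect; nearly all actives have a fitted effect of over 30% in size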
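RECQ1T1 50 nM; forked duplex (20 bp + 30-nt ss tails) 200 nM, ATP 2 mM final; pH 8.0, 2 mM MgCl2, 2.5 ug/ml poly(dI-dC); 15 min compound preincubation; discontinuous kinetic read over 2 h at RT.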
TRb-SRC2 inh – disrupts binding of human TR beta to SRC2; P10828; TRbeta-SRC2 peptide binding, fluorescence polarization; receptor liganded with 1 µM T3; Potency, µM (titrated, usually from 106 µM), for inactives: top-dose activity change, negative = inhibition, most hits filed as inhibitors; hit rate 0.065% among 280,000;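 further: plate controls were bound peptide for no effect and peptide without receptor for full effect; nearly all actives have a fitted effect of over 50% in size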
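Decrease in fluorescence polarization of 20 nM Texas Red SRC2 coactivator peptide flagged inhibition of its binding to 0.6 uM TRb LBD; 1 uM T3 included, incubation 5 hr, ex 555/em 632 nm.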
BLM inh – blocks DNA unwinding by human BLM helicase. recombinant BLM DNA unwinding, fluorescence dequenching. Potency, µM (highest dose often 56.1 µM), for inactives: at the top dose activity change, negative = inhibition, hits mostly inhibitors. hit rate 0.2% among 350,000. AID 2528;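 further: plate controls were vehicle for no effect and no enzyme for full effect; nearly all actives have a fitted effect of over 35% in size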
RGS12 GoLoco inh – RGS12 GoLoco-Gai1 interaction inhibition. Gai1:RGS12 GoLoco peptide FP, rhodamine, 10 min. AID 880. hit rate 0.44% among 230,000. Potency, µM (highest dose often 61.6 µM), for the others: at the highest dose activity, negative = inhibition, most hits filed as inhibitors. P63096; active means well fitted inhibition curve with a large enough effect, not every such curve was filed as active; inactive means no such curve, though single readings can be large or run the other way; further: on the % scale 0 is the no-effect control and ±100 the full control effect; nearly all actives have a fitted effect of over 30% in size
ERG-DNA inh – blocks human ERG Ets domain binding to DNA; hit rate 0.028% among 370,000; fluorescence polarization, His-ERG Ets domain / labelled DNA; Potency, µM (doses to about 76.9 µM), for the others: top-dose FP activity, negative = inhibition, usual class: inhibitors; AID 624246; active means well fitted inhibition curve with a large enough effect in the polarisation, with a control signal flat; inconclusive means small, poorly fitted or top-dose-only effect, or effect the other way, or a change in a side signal; inactive means no such curve, though single readings can be large or run the other way; the % refers to the polarisation;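 further: polarization taken with two DNA probes labelled with fluorescein and Texas red; % of control where 0% means no effect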
Target sequence (P11308 whole entry, looked up, the tested form may be a part): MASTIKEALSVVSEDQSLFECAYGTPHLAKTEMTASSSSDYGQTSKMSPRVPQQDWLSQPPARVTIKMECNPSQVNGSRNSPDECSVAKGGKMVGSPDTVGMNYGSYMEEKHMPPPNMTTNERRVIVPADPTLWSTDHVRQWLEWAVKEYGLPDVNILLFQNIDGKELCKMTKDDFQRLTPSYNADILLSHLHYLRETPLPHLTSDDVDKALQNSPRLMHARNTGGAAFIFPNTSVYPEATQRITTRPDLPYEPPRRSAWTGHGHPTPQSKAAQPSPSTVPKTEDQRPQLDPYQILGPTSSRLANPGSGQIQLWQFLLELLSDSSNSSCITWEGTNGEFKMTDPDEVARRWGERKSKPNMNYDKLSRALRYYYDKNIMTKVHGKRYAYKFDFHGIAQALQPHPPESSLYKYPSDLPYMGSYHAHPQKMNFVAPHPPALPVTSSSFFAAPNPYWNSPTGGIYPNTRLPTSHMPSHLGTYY
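His-tagged ERG Ets domain (1 uM in the protein solution; 300mM KCl, 50mM Tris-HCl, 1mM EDTA, 1mM DTT, pH 7.5) received compound, then a probe mix of 5 nM fluorescein-DNA and 100nM Texas-615-DNA. Fluorescence polarization was read for both dyes.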
* marks the source's active call; other numbers are inactive results; i = inactive; ? = inconclusive; · = no result given; ! = a repeat was not active; [ ] = remark or other dose. Compounds with a hit are over-represented: about 0.71% of the library has one in this group of screens. Unless noted, the call rests on the fitted dose curve; in most records, active means well fitted curve in the direction sought with a large enough effect; inconclusive means small, poorly fitted or top-dose-only effect, or another doubt; inactive means no such curve, though single readings can be large; an effect the other way counts as inactive or inconclusive. Potency means the concentration at half of the fitted maximal effect.

SMILES	TR SRC2 fluor cs	RECQ1 inh	TRb-SRC2 inh	BLM inh	RGS12 GoLoco inh	ERG-DNA inh
COc1ccc(OC)c2c1C(=O)C(Cl)=C(Cl)C2=O	-2%	20%	4%	1%	0.45µM*	-1%
COc1ccc(N=C2NC(=O)S/C2=C\c2ccc(N(C)C)cc2)cc1	50µM*[fluorescent]	-13%	32µM*	2%	-96%	38%
CCN(CC)C(=O)CSc1nc2cc3c(cc2c(=O)n1Cc1ccc(C(=O)NCCc2ccc(OC)c(OC)c2)cc1)OCO3	-1%	·	-3%	1%	·	-2%
OCC(CO)(CO)COCC(CO)(CO)CO	4%[201 µM]	·	1%[201 µM]	·	·	·
CCN(CC)c1ccc(/C=c2\sc3nc4ccccc4n3c2=O)c(O)c1	50µM*[fluorescent]	-23%	-19%	-5%	-30%	-3%
CCC[N+](C)(C)C(C)C(OC(C)=O)c1ccccc1 (configuration not stated)	-1%	-2%	-4%	0%	7.9µM*	4%
CCCCCCCC(=O)OC	-3%[201 µM]	·	6%[201 µM]	·	·	·
CC(C)[C@H]1COC(c2cc(Cl)cc(Cl)c2)=N1	-1%[201 µM]	0%[126 µM]	6%[201 µM]	-2%[120 µM]	-4%[88.7 µM]	·
Cn1c(=O)c(C#N)c(-c2ccc(F)cc2)c2cc(C(=O)c3cc(Cl)cc(Cl)c3O)cnc21	-5%	-1%	3%	-19%	16%	-6%
Cc1ccc(Nc2nnc(-c3ccc(C)c(S(=O)(=O)N4CCOCC4)c3)c3ccccc23)c(C)c1	0.014µM*[quencher]	·	-12%	-8%	·	-4%
N#C/C(=C\c1ccc(OCc2ccc(Cl)cc2Cl)cc1)c1nc2ccccc2[nH]1	282µM*[quencher]	·	-26%[53 µM]	-8%	·	-1%
CCO[C@H]1OC(C(=O)N2CCN(Cc3ccc4c(c3)OCO4)CC2)=C[C@@H](c2cn(C(C)=O)c3ccccc23)[C@@H]1CCCO	0%	35µM*	-6%	-4%	8%	3%
CN(C)c1ccc(C(=C2C=CC(=[N+](C)C)C=C2)c2ccc(N(C)C)cc2)cc1	-10%[201 µM]	10µM*	100µM*	22µM*!	-43%	·
CCn1cc2nc(SCC(=O)Nc3ccc(OC)c(Cl)c3)n(Cc3ccc(OC)cc3)c(=O)c2n1	3.5µM*[quencher]	·	?	-2%	·	-7%
Cc1ccc(CNC(=O)Cc2coc3cc(C)cc(C)c23)cc1	4.5µM*[quencher]	·	?	0%	·	6%
COc1ccc(-c2nn(C)c3sc(C(=O)Nc4cc(OC)c(OC)c(OC)c4)cc23)cc1OC	-9%	·	5%	20µM*	·	?
CC[C@H]1CN(C)[C@H]2Cc3c([nH]c4ccccc34)C(=O)C[C@H]1[C@H]2C(=O)OC	·	·	·	·	4%[14.2 µM]	·
NC(=O)c1ccc(OCC(F)(F)C(F)(F)C(F)(F)C(F)(F)C(F)(F)C(F)F)cc1	-2%	i	-7%	-6%	-2%	·
O=C(C[n+]1ccc(C(=O)N/N=C/c2ccc(OCc3ccccc3)cc2)cc1)c1ccccc1	0%	-12%	-22%	35µM*	6%	·
O=c1[nH]c(SCc2c(Cl)c(Cl)c(Cl)c(Cl)c2Cl)nc(=S)[nH]1	·	·	·	·	4%[14.2 µM]	·
CC(=O)Nc1cccc(-c2nnc(-c3ccc(C)cc3)o2)c1	·	·	·	-7%	·	-9%
COc1ccc(CCNC(=O)c2cc(Nc3ccccc3)nc3ccccc23)cc1OC	0.0008µM*[quencher]	·	-18%	-7%	·	-20%
COc1ccc(CC(=O)OCC(=O)NCc2ccc(Cl)cc2)cc1	-2%	-4%	-2%	-8%	5%	12%
Cc1cccc(Cc2c(C)nc3c(-c4ccccc4)c(C)[nH]n3c2=O)c1	8.9µM*[quencher]	·	-6%	-18%	·	3%
COc1ccc(N2CCN(C(=O)c3cccnc3)CC2)c([N+](=O)[O-])c1	-3%	i	-2%	-8%	20µM*	10%
SMILES	TR SRC2 fluor cs	RECQ1 inh	TRb-SRC2 inh	BLM inh	RGS12 GoLoco inh	ERG-DNA inh
O=C(COc1ccc(Cl)cc1Cl)NC(=O)c1ccccc1	·	·	·	-1%	·	-3%
CC1(C)Oc2ccc3ccc(=O)oc3c2-c2cnoc21	-3%	9%	7%	0%	10µM*	7%
CCCCCCCCC#CCC#CCC#CCCCC(=O)O	-3%	20µM*!	9%	5%	9%	·
COc1cc(NC(=O)C2CCN(S(=O)(=O)c3c(C)noc3/C=C/c3ccccc3F)CC2)cc(OC)c1OC	1%	·	-2%	-2%	·	1%
O=C(O)CC1Sc2ccccc2NC1=O (configuration not stated)	2%	i	-12%	3%	-15%	1%
COC(=O)c1c(C)c2c(C)cc3ccccn3c-2c1C(=O)OC	-1%	-1%	-1%	0%	7%	-17%
CCN(CCCNC(=O)c1nn(-c2ccc(OC)c(Cl)c2)c(=O)c2c1c1ccccc1n2C)c1cccc(C)c1	-1%	·	4%	-7%	·	2%
Cc1cccc(N=Nc2c(C)c(C#N)c(O)[nH]c2=O)c1	3%	9%	4%	-2%	5µM*	0%
CCC(=O)/C=C1/Sc2ccc(OC)cc2N1CCO	-3%	-3%	0%	-3%	3%	1%
COc1ccc(OCCn2cc(/C=N/NC(=O)c3ccncc3)c3ccccc32)cc1	-4%	-25%	-3%	-13%	16%	2%
C=CCOC(=O)N[C@@H](c1ccccc1)[C@@H](C)[N+](=O)[O-]	-1%	-1%	1%	6%	5%	·
Cc1ccc(-n2ncc(C(=O)N3CCN(Cc4ccccc4)CC3)c2C2CCN(C(=O)OC(C)(C)C)CC2)c(C)c1	3%	·	6%	0%	·	1%
CC[n+]1c(/C=C/N(C)c2ccccc2)n(-c2ccccc2)c2ccc(-c3nc4ccccc4s3)cc21	-4%	-2%	1%	12%	·	36%
COC(=O)c1ccc(NC(=O)N2CCC(CN3CCc4ccccc4C3)CC2)cc1	112µM*[quencher]	·	-30%	1%	·	5%
S=c1[nH]nc(-c2ccco2)n1-c1ccccc1Cl	-5%	-6%	-6%	-6%	22%	-1%
CC[C@H](C)[C@H](NC(=O)[C@H](C)NC(=O)[C@H](Cc1cnc[nH]1)NC(=O)[C@@H]1CCCN1C(=O)CNC(=O)[C@H](CC(C)C)NC(=O)[C@H](CC(C)C)NC(=O)[C@H](Cc1ccc(O)cc1)NC(=O)CNC(=O)[C@H](C)NC(=O)[C@H](CO)NC(=O)[C@H](CC(N)=O)NC(=O)[C@H](CC(C)C)NC(=O)[C@@H](NC(=O)[C@H](Cc1c[nH]c2ccccc12)NC(=O)CN)[C@@H](C)O)C(=O)O	-2%	-15%	4%	2%	·	·
O=C(Nc1nnc(S(=O)(=O)N2CCCC2)s1)c1ccc(F)cc1	1%	·	-1%	2%	·	1%
Cc1[nH]n(-c2ccccc2)c(=O)c1Sc1ccc(Cl)cc1	-4%	-11%	-16%	-3%	8%	-12%
Cc1cc(C)c2c(=O)n(CC(=O)NC3CCCC3)sc2n1	-4%	-2%	-1%	0%	3.5µM*	3%
C=CCCCCCCCCCC	-2%[201 µM]	·	4%[201 µM]	·	·	·

From PubChem BioAssay
